GPR151 ag: human GPR151 activation; Q8TDV0; PathHunter beta-arrestin GPR151 cells, luminescence; activation, % at 11.2 µM; hit rate 1% among 650,000; AID 1508602; in the data active means activation above about 4.9%;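 further: 0% = median of compound wells and 100% = cells with positive control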
TEAD-YAP inh: TEAD-YAP interaction inhibition. HEK-TIYL cells, TEAD-Gal4/YAP UAS-luciferase luminescence. inhibition, % at 9.12 µM. hit rate 1.4% among 640,000. AID 1259422; in the data active means inhibition above about 32%;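 further: 0% = median of test compound wells and 100% = reference inhibitor wells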
FBW7 act: activators of human E3 ligase FBW7. AlphaScreen FBW7–phospho-cyclin E peptide binding, activator screen. normalized activity (activation), % at 26.1 µM. hit rate 0.13% among 650,000. AID 1259310; in the data active means normalized activity above about 1.9%;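 further: purified mutant Fbw7 with reduced substrate affinity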
MITF inh: blocks human microphthalmia-associated transcription factor. O75030. AlphaScreen MITF homodimerization, bead proximity signal. inhibition, % at 2.6 µM. hit rate 0.91% among 650,000; in the data active means inhibition above about 50%;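 further: 0% = vehicle wells with protein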
An asterisk follows results filed as active; · = no result given. Compounds with a hit are over-represented: about 3.5% of the library has one in this group of screens.

SMILES | GPR151 ag | TEAD-YAP inh | FBW7 act | MITF inh
CC(=O)OCC1OC(OC(C)(C)C)C(OC(C)=O)C(OC(C)=O)C1OC(C)=O (configuration not stated) | 1 | 4 | 0 | 2
CNc1ccccc1C(=O)OCC(=O)Nc1ccc(C#N)cc1 | -1 | -11 | 0 | -8
O=C(Nc1cccc([N+](=O)[O-])c1)c1cc2ccccc2cc1O | -1 | 34* | 0 | -1
CCCNc1nc(NCCCN2CCCC2=O)nc2c1ncn2-c1ccccc1 | -2 | 42* | 0 | 3
CCCn1cc(SCC(=O)Nc2ccc(C(=O)OCC)cc2)c2ccccc21 | 2 | -23 | 0 | -13
O=C(N/N=C/c1ccc([N+](=O)[O-])cc1)C(=O)N/N=C/c1ccc([N+](=O)[O-])cc1 | 4 | 4 | 0 | -14
COc1cc(Nc2nc3ncnc(NCc4ccccc4)c3[nH]2)cc(OC)c1OC | -1 | -5 | 0 | 18
Cc1ccc2c(CC(=O)Nc3sc4c(c3C(N)=O)CCCC4)coc2c1 | -1 | -5 | 0 | -8
c1cc(Nc2ccc(N3CCOCC3)cc2)nc(NCc2ccc3c(c2)OCO3)n1 | 1 | 38* | 0 | 6
O=C1COc2cc(-c3c(N4CCCC4)c(=O)c3=O)ccc2N1 | -3 | -4 | 0 | 13
COc1cccnc1-c1ncn(-c2ccc(Nc3nccc(-c4cc(F)cc(N5CCOCC5)c4)n3)cc2)n1 | 1 | 83* | 0 | -2
COc1ccc(NC(=O)CSc2nc3cc4c(cc3cc2C#N)OCCO4)c(OC)c1 | -1 | 83* | 0 | 25
Cc1nn(-c2ccccc2)c2sc(C(=O)NC(C)(C)C)cc12 | 3 | -11 | 0 | 2
Oc1cccc(-c2cnn3c(NCCc4cccnc4)ccnc23)c1 | 0 | 89* | 0 | 7
COc1ccc(-n2cc(-c3ccccc3)c3c(N4CCN(c5ccccc5Cl)CC4)ncnc32)cc1 | 1 | 3 | 0 | -7
COC(CNC(=O)C(=O)NCC1OCCN1S(=O)(=O)c1cccs1)OC (configuration not stated) | -2 | -7 | 1 | 7
CC(C)CC(=O)NC(N1CC(C)OC(C)C1)C(Cl)(Cl)Cl (configuration not stated) | -1 | -1 | 0 | -8
Oc1c(C(c2ccncc2)N2CCCC2)ccc2cccnc12 (configuration not stated) | 0 | 12 | 0 | 76*
O=C1NC(=S)N(c2ccccc2)C(=O)/C1=C\c1ccoc1 | 1 | 3 | 0 | 71*
Cc1c(C(=O)Nc2ccccc2F)cccc1[N+](=O)[O-] | 0 | 15 | 0 | 7
Cc1c2oc3c(C)ccc(C(=O)N[C@@H]4C(=O)N[C@H](C(C)C)C(=O)N5CCC[C@H]5C(=O)N(C)CC(=O)N(C)[C@@H](C(C)C)C(=O)O[C@@H]4C)c3nc-2c(C(=O)N[C@@H]2C(=O)N[C@H](C(C)C)C(=O)N3CCC[C@H]3C(=O)N(C)CC(=O)N(C)[C@@H](C(C)C)C(=O)O[C@@H]2C)c(N)c1=O | 0 | 96* | 0 | 5
Oc1ccc(/C=N/Nc2nn[nH]n2)c(O)c1O | 0 | 4 | -1 | 95*
CCC1CCc2c(sc(NC(=O)C3C4C=CC(C4)C3C(=O)O)c2C(=O)OC)C1 (configuration not stated) | -1 | 56* | 0 | 11
CC(C)N(CCNc1nc(Nc2nccc3ccccc23)nc2c1ncn2C1CCCCC1)C(C)C | -2 | -4 | 0 | -12
c1ccc(C2CCC(N3CCN(C4CCCC4)CC3)CC2)cc1 (configuration not stated) | -1 | 3 | 0 | 19
SMILES | GPR151 ag | TEAD-YAP inh | FBW7 act | MITF inh
Cc1ccc(C)c(-c2csc(NC(=O)c3ccc(S(=O)(=O)N4CCOCC4)cc3)n2)c1 | 0 | 42* | 0 | -7
Cc1ccc(CNC(=O)CCc2nnc(C3(c4ccc(Cl)cc4)CCC3)o2)s1 | 1 | -4 | 0 | 5
c1cncc(Nc2nc(NCCN3CCOCC3)c3ncn(C4CCCCC4)c3n2)c1 | -1 | 42* | 0 | -2
CC1CCN(c2ncnc3c2cnn3-c2ccc(Cl)cc2)CC1 | 1 | 20 | 0 | 4
c1ccc(Nc2nc(NCC3CCCO3)c3ccccc3n2)cc1 (configuration not stated) | 0 | 46* | 0 | 2
Cc1ccc(S(=O)(=O)Nc2ccccc2/C=N\n2cnnc2)cc1 | 0 | 48* | 0 | 2
COCCn1c(CCC(=O)NCCc2ccc(Cl)cc2)nc2cccnc21 | 0 | 1 | 0 | -18
COc1ccc(OCC(=O)Nc2cc([N+](=O)[O-])ccc2O)cc1 | -7 | 90* | 0 | -1
COc1ccc(-c2noc(C34CC5CC(CC(C5)C3)C4)n2)cc1OC | 1 | -6 | 0 | 3
COCC(=O)NC(CC(C)C)c1nnc2n1CCN(Cc1cc(C)c(C)cc1C)CC2 (configuration not stated) | 2 | 9 | 0 | 6

High-throughput results from PubChem.
